MARV entry inh – inhibitors of Marburg virus binding or entry into cells; Marburg virus pseudotype entry/binding inhibition, cell-based; Potency, µM (titrated, usually from 49.2 µM), inactives show top-dose activity change, negative = inhibition, usual class: inhibitors; 18,000 tested, 6.5% active
Lassa entry – blocks Lassa virus binding or cell entry; AID 720533; Potency, µM (top dose mostly 49.2 µM), for inactives: at the highest dose activity change, negative = inhibition, most hits filed as inhibitors; 18,000 tested, 4.1% active; Lassa virus pseudotyped entry inhibition, cell-based qHTS
* = called active by the depositor; ? = inconclusive; . = no result given; ! = not confirmed by another sample; [ ] = dose if it differs, or a comment. In the library only some 8.6% were active in any assay of this set; here they are far more common. Calls follow the shape of the full dose curve; tested in HEK293 cells. % is scaled to controls: 0 for no effect and ±100 for the full control effect; potency is read from the fitted curve at half-maximal effect.

SMILES | MARV entry inh | Lassa entry
CC1=CC(=O)c2c(O)cccc2C1=O | 4µM* | 3.2µM*
[Cl-].[Cl-].[Hg+2] | 2.8µM* | 3.2µM*
CC(=O)OC[C@H]1O[C@@H](ON=CC[C@@H]2C=C[C@@H](OC(C)=O)[C@@H](COC(C)=O)O2)[C@@H](OC(C)=O)[C@@H](OC(C)=O)[C@@H]1OC(C)=O | -12%[8.59 µM] | -11%[8.59 µM]
COc1cc(C(=O)N2CCCCCCC2)cc(OC)c1OC | -5% | -20%
Cc1cc2c(c(=O)n1Cc1ccccc1)[C@H]1O[C@](c3ccsc3)(Cc3ccccc31)O2 | -12%[8.59 µM] | 5%[8.59 µM]
CN(C)CCC(c1ccccc1)c1ccccn1 (stereo unspecified) | ? | -12%
COCCN1C(=O)C2=C(C1=O)C1N(C)c3ccccc3[C@@]13C[C@@H](CO)N=C3N2 (stereo partly specified) | 25%[8.59 µM] | 18%[8.59 µM]
OCCN1CCN(CCCN2c3ccccc3Sc3ccc(C(F)(F)F)cc32)CC1 | 7.1µM* | 16µM*!
CCCCCCCCOc1ccc(C(=O)c2ccccc2)c(O)c1 | -2% | -20%
COc1cccc([C@@H]2Oc3ccc(Br)cc3[C@H](O)[C@@H]2O)c1 | ? | 12%[8.59 µM]
COc1cc(C(=S)N2CCOCC2)cc(OC)c1OC | -3% | -9%
CN1CCCC[C@@H]1CCN1c2ccccc2Sc2ccc(S(C)=O)cc21 (stereo partly specified) | ? | 0%[17.8 µM]
COCC=CC1=CC2=CC(=O)C(C)(OC(=O)c3cnc4ccccc4n3)C(=O)C2=CN1Cc1ccc(OC)cc1 (stereo unspecified) | -2%[8.59 µM] | 11%[8.59 µM]
CCN(CC)CCCC(C)Nc1cc(/C=C/c2ccccc2Cl)nc2cc(Cl)ccc12 (stereo unspecified) | 16µM* | ?
FC(F)(F)c1cccc(Nc2nccc(-c3cnn4nc(-c5ccccc5)ccc34)n2)c1 | 20µM* | .
CN1CCN(C2=Nc3ccccc3Cc3ccccc32)CC1 | ? | -5%
O=C1NC(=O)C(c2ccc(Cl)cc2)=C1Nc1ccc(Cl)c(C(=O)O)c1 | ? | 47%
CO[C@@H]1[C@@H](O[C@@H]2O[C@H](C)[C@@H](O[C@H]3C[C@@](C)(O)[C@@H](O)[C@H](C)O3)[C@H](N(C)C)[C@H]2O)[C@@H](CC=O)C[C@@H](C)[C@@H](O[C@@H]2CC[C@H](N(C)C)[C@@H](C)O2)/C=C/C=C/C[C@@H](C)OC(=O)C[C@H]1O | ? | 10%[17.8 µM]
O=c1[nH]c2ccccc2n1CCCN1CCN(C(c2ccccc2)c2ccccc2)CC1 | 16µM* | ?
C[N+](C)(CCCCCC[N+](C)(C)CCCN1C(=O)c2ccccc2C1=O)CCCN1C(=O)c2ccccc2C1=O | 5% | -6%
CC=CC(=O)C[C@H]1CC[C@@H](C)[C@@H](CCO)O1 | 33%[8.59 µM] | 0%[8.59 µM]
C=C(C)C(O)C=Cc1ccc(C(F)(F)F)cc1 (stereo unspecified) | ? | 47%[8.59 µM]
CC(C)n1cnc2c(NCc3ccccc3)nc(NCCO)nc21 | 12% | -4%
COc1cc(O)c2c(c1)oc(=O)c1c3cc(O)c(O)cc3oc21 | 11µM* | ?
COc1ccccc1-c1nc(NCc2ccccc2)c2ccccc2n1 | 13µM* | 14µM*
SMILES | MARV entry inh | Lassa entry
C=C1C(=O)O[C@H]2[C@H]1CC/C(C)=C\CC[C@@]1(C)O[C@@H]21 | 14µM* | 7.9µM*
CC1=C(C(=O)Nc2ccc3[nH]ncc3c2)C(c2ccc(F)cc2)NC(=O)N1 (stereo unspecified) | 8% | ?
C[C@@H]1CC=C[C@@H]2[C@H]1C(=O)N(Cc1ccccc1)[C@H]2c1cccc(Br)c1 | 3% | 37%
O=C1C[C@@H](c2ccc(O)cc2)Oc2cc(O)cc(O)c21 | 21%[17.8 µM] | 31%[17.8 µM]
NC1CCc2cc(O)c(O)cc2C1 (stereo unspecified) | 22µM*! | 0%
COC(=O)[C@@]1(O)C[C@@H]2O[C@@]1(C)n1c3ccccc3c3c4c(c5c6ccccc6n2c5c31)C(=O)NC4 | 14µM* | -20%
CCOC(=O)[C@@]1([C@@H](NC(=O)OC)c2cccc(F)c2)CCCC1=O | -13%[8.59 µM] | 1%[8.59 µM]
Cc1cccc(CN2CCN([C@@H]3C[S+](=O)([O-])N[C@@H]3COCc3ccccc3)CC2)c1 | -18% | -10%
Cc1c(C)n(CCN(C)C)c2ccc(C(=O)OCCN(C)C)cc12 | 4µM* | 32µM*
CSc1ccc(CN2CCOc3ccc(CN4CCCCC4CO)cc3C2)cc1 (stereo unspecified) | ? | -6%
COC(=O)C1=C(C)N(Cc2ccccc2)C(=O)NC1c1ccco1 (stereo unspecified) | 13%[8.59 µM] | 18%[8.59 µM]
COC(=O)N[C@@H](c1ccco1)[C@]1(C(=O)OC)CCCC1=O | ? | -2%[8.59 µM]
CC(CCN1CCc2nc(-c3ccccc3)c(-c3ccccc3)cc2C1)=NOC[C@@H](O)[C@H]1O[C@@H]2OC(C)(C)O[C@H]2[C@@H]1O | 26%[8.59 µM] | 17%[8.59 µM]
O=C(OCc1cn([C@H]2CN(C(=O)C3CCCCC3)[C@@H](c3ccc(Cl)cc3)C[C@H]2O)nn1)c1ccccc1 | -40% | -16%
CCC(=C(CC)c1ccc(O)cc1)c1ccc(O)cc1 | ? | 6.3µM*
COc1cccc2c1C(=O)c1c(O)c3c(c(O)c1C2=O)C[C@@](O)(C(=O)CO)C[C@@H]3OC1C[C@@H](N)[C@H](O)[C@H](C)O1 (stereo partly specified) | 0.89µM* | ?
O=C(C=NO)NCCCCNC(=O)C=NO | -3%[8.59 µM] | 13%[8.59 µM]
Cc1ccc(NC2=CC(=O)c3sc(C)nc3C2=O)cc1 | 4µM* | 3.5µM*
CC(C)C[C@H]1COc2c(Cl)cccc2S(=O)(=O)N1Cc1cccc(F)c1 | -24% | 4%
O=C(c1cccs1)N1C[C@H](n2cc(C3CC3)nn2)[C@H](O)C[C@@H]1c1ccccc1 | 14% | 9%
O=[N+]([O-])c1ccc(O)c2ncccc12 | 16µM* | 11µM*
CC(CN1c2ccccc2Sc2ccccc21)N(C)C (stereo unspecified) | 13µM* | 32µM*!
C=CCN1c2ccccc2[C@]23CCC(=O)N(CC(=O)OC)C2=NC(C(=O)OC)=C(C(=O)OC)[C@H]13 | 18%[8.59 µM] | 13%[8.59 µM]
Cc1nnc(-c2ccc(C)c(-c3ccc(C(=O)Nc4cccc(C#N)c4)cc3)c2)o1 | 46% | .
CN1CCN(CCCN2c3ccccc3Sc3ccc(C(F)(F)F)cc32)CC1 | 16µM* | 22µM*
SMILES | MARV entry inh | Lassa entry
COC(=O)C1(C(=O)OC)CC(CO)C(=O)[C@@H]1c1ccccc1 (stereo partly specified) | -8%[8.59 µM] | 3%[8.59 µM]
CCC(C)CN1C(=O)NC(CCc2ccccc2)C(C(C)=O)=C1C (stereo unspecified) | ? | -10%[8.59 µM]
CC1CCC2(OC1)OC1CC3C4CC[C@@H]5CC(O)CC[C@@]5(C)C4CC(=O)[C@]3(C)C1C2C (stereo partly specified) | 1% | 6%
C[C@@]12C(=O)OC(=O)[C@@]1(C)[C@@H]1CC[C@@H]2O1 | 4% | -13%
CC[C@H]1OC(=O)[C@H](C)[C@@H](O[C@H]2C[C@@](C)(OC)[C@@H](O)[C@H](C)O2)[C@H](C)[C@@H](O[C@@H]2O[C@H](C)C[C@H](N(C)C)[C@H]2O)[C@](C)(O)C[C@@H](C)CN(C)[C@H](C)[C@@H](O)[C@]1(C)O | 2.8µM* | ?
COP(=S)(OC)Oc1ccc(S(N)(=O)=O)cc1 | -5% | -18%
CC(C)(C)OC(=O)N[C@@H](Cc1c[nH]c2ccccc12)C(=O)O | 11% | -6%
COC(=O)C1=C(C)N(CC2CC2)C(=O)NC1CCc1ccccc1 (stereo unspecified) | 21%[8.59 µM] | 9%[8.59 µM]
Clc1ccc2c(c1)C(N1CCNCC1)=Nc1ccccc1O2 | 11µM*! | ?
O=C1[C@@H]2[C@H]3[C@H](O)[C@H](O)CC(=NOC[C@@H](O)COCc4ccco4)[C@H]3CC[C@H]2C(=O)N1C[C@@H]1CCCO1 | 4%[8.59 µM] | -14%[8.59 µM]

Source: PubChem (National Center for Advancing Translational Sciences (NCATS))
